The results in this text go back to the supplement of paper PMC9801561.

In test [1] the test system is Escherichia coli Nissle 1917. Description: area under OmniLog respiration curve over 48 h (OmniLog units x h); higher = more growth / nutrient utilisation; extreme values may be limits of the assay. As to conditions: incubation: 48 h, 37 °C.
For test [2], the system named is Escherichia coli Nissle 1917. Description: DuctApe activity index of respiration/growth curve (0 no growth to 9 maximum) (index 0-9); higher = more growth / nutrient utilisation, active = 3 or more; extreme values may be limits of the assay. As to conditions: incubation: 48 h, 37 °C.
[3] abbreviates: nutrient role: sole sulfur source (pyruvate carbon).
[4] abbreviates: nutrient role: sole nitrogen source (pyruvate carbon).
Where [5] appears, read: nutrient role: C-Source, carboxylic acid.
The mark [6] stands for this setting: nutrient role: N-Source, inorganic.
Setting [7] is: nutrient role: sole phosphorus source (pyruvate carbon).
Setting [8] is: nutrient role: C-Source, carbohydrate.
[9] abbreviates: nutrient role: C-Source, amino acid.

± gives the standard deviation of the averaged measurements.
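Throughout, for DuctApe activity index of respiration/growth curve (0 no growth to 9 maximum): biolog PM4 phosphorus and sulfur plates, tetrazolium violet dye reduction read in the OmniLog every 15 min, kinetic curves scored by DuctApe, each plate run in triplicate.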

On to `CS(=O)(=O)O` [Methane Sulfonic acid], for which the “area under OmniLog respiration curve” value in test [1] (setting [3]) stood at 5490 ± 300. In addition, the DuctApe activity index in test [2] (setting [3]) is 6.67 (active).
Regarding `C[C@H](N)C(=O)N[C@H](C(=O)O)[C@@H](C)O`, in test [1] (setting [4]), the “area under OmniLog respiration curve” value came out at 7530 ± 1100. For the same compound, in test [2] (setting [4]), the DuctApe activity index was 8 (active).
With `CSCC[C@@H](N)C(=O)O` [D-Methionine], in test [1] (setting [3]), the “area under OmniLog respiration curve” value turned out to be 4590 ± 230. For the same compound, in test [2] (setting [3]), the DuctApe activity index was 6.33 (active).
As to `CSC[C@H](N)C(=O)O` [S-Methyl-L-Cysteine], the “area under OmniLog respiration curve” value in test [1] (setting [3]) was determined as 17.8 ± 23. Further, the DuctApe activity index in test [2] (setting [3]) was 0.333 (inactive).
For `C=C(CC(=O)O)C(=O)O` [Itaconic acid], the “area under OmniLog respiration curve” value in test [1] (setting [5]) worked out at 4.72. Moreover, the DuctApe activity index in test [2] (setting [5]) is 0 (inactive).
Turning to `CCCCCN` [N-Amylamine], the “area under OmniLog respiration curve” value in test [1] (setting [4]) turned out to be 12.9 ± 14. In addition, the DuctApe activity index in test [2] (setting [4]) was 0 (inactive).
As to `O=NO` [Nitrite], in test [1] (setting [6]), the “area under OmniLog respiration curve” value is 122 ± 150. Further, the DuctApe activity index in test [2] (setting [6]) was 0.667 (inactive).
In the case of `Nc1nc2c(ncn2[C@@H]2O[C@H](CO)[C@@H](O)[C@H]2OP(=O)(O)O)c(=O)[nH]1` [Guanosine 2`-Monophosphate], the “area under OmniLog respiration curve” value in test [1] (setting [7]) is 9820 ± 820. The DuctApe activity index in test [2] (setting [7]) is 9 (active).
Consider `OCC1(O)OC[C@@H](O)[C@H](O)[C@@H]1O` (stereo partly drawn) [D-Tagatose], for which the “area under OmniLog respiration curve” value in test [1] (setting [8]) came to 6560 ± 520. Further, in test [2] (setting [8]), the DuctApe activity index was 7.33 (active).
For the compound `C[N+](C)(C)CC(O)CC(=O)[O-]` (racemic) [D,L-Carnitine], in test [1] (setting [5]), the “area under OmniLog respiration curve” value came to 5.03 ± 0.54. Besides, in test [2] (setting [5]), the DuctApe activity index is 0 (inactive).
For `O=C(O)c1ccc(O)cc1` [4-Hydroxybenzoic acid] the same measures were 4.72 and 0 (inactive).
Take `CC(=O)C(=O)O` [Pyruvic acid]: the “area under OmniLog respiration curve” value in test [1] (setting [5]) turned out to be 9610 ± 520. Also, the DuctApe activity index in test [2] (setting [5]) is 9 (active).
Turning to `OC[C@@H](O)[C@H](O)[C@@H](O)CO` [Xylitol], the “area under OmniLog respiration curve” value in test [1] (setting [8]) was found to be 4.72. In addition, the DuctApe activity index in test [2] (setting [8]) was 0 (inactive).
As for `Cc1c[nH]c(=O)[nH]c1=O` [Thymine], the “area under OmniLog respiration curve” value in test [1] (setting [4]) is 67 ± 110. In test [2] (setting [4]), the DuctApe activity index is 0 (inactive).
Take `CO[C@@H]1O[C@H](CO)[C@H](O)[C@H](O)[C@H]1O` [b-Methyl-D-Galactoside]: in test [1] (setting [8]), the “area under OmniLog respiration curve” value was found to be 6290 ± 550. Further, the DuctApe activity index in test [2] (setting [8]) is 7 (active).
On to `CCC(=O)C(=O)O` [a-Ketobutyric acid], for which, in test [1] (setting [5]), the “area under OmniLog respiration curve” value was 800 ± 760. Besides, the DuctApe activity index in test [2] (setting [5]) is 1.67 (inactive).
As to `O=S(O)(O)=S` [Thiosulfate], in test [1] (setting [3]), the “area under OmniLog respiration curve” value came out at 6770 ± 170. The DuctApe activity index in test [2] (setting [3]) was 7 (active).
On to `O=C(O)C(CO)OP(=O)(O)O` [D-2-Phospho-Glyceric acid], for which, in test [1] (setting [7]), the “area under OmniLog respiration curve” value worked out at 9640 ± 700. Further, the DuctApe activity index in test [2] (setting [7]) was 9 (active).
Take `O=C(O)CC(O)(CC(=O)O)C(=O)O` [Citric acid]: the “area under OmniLog respiration curve” value in test [1] (setting [5]) is 31.1 ± 32. Moreover, the DuctApe activity index in test [2] (setting [5]) was 0 (inactive).
For `O=C(O)[C@@H](O)[C@H](O)[C@H](O)[C@@H](O)C(=O)O` [Mucic acid] the same measures were 8240 ± 630 and 8.33 (active).
Consider `O=C(O)Cc1cccc(O)c1` [m-Hydroxyphenyl Acetic acid], for which the “area under OmniLog respiration curve” value in test [1] (setting [5]) turned out to be 114 ± 120. Also, the DuctApe activity index in test [2] (setting [5]) is 0.667 (inactive).
`N[C@@H](Cc1ccc(O)cc1)C(=O)O` [L-Tyrosine]: the “area under OmniLog respiration curve” value in test [1] (setting [4]) worked out at 1110 ± 450. Further, in test [2] (setting [4]), the DuctApe activity index is 2.33 (inactive).
For `C[C@@H](O)CC(=O)O` [b-Hydroxybutyric acid], in test [1] (setting [5]), the “area under OmniLog respiration curve” value was 186 ± 53. In addition, the DuctApe activity index in test [2] (setting [5]) was 1 (inactive).
With `O=C(O)[C@@H]1C[C@@H](O)CN1` [Hydroxy-L-Proline], the “area under OmniLog respiration curve” value in test [1] (setting [9]) came out at 94.1 ± 78. Also, in test [2] (setting [9]), the DuctApe activity index was 0 (inactive).
As to `O=C(O)Cc1ccc(O)cc1` [p-Hydroxyphenyl Acetic acid], the “area under OmniLog respiration curve” value in test [1] (setting [5]) worked out at 40.5 ± 54. Further, the DuctApe activity index in test [2] (setting [5]) was 0 (inactive).
Take `N[C@H](CS)C(=O)O` [D-Cysteine]: the “area under OmniLog respiration curve” value in test [1] (setting [3]) is 7100 ± 110. The DuctApe activity index in test [2] (setting [3]) is 7.33 (active).
For `NC(N)=S` [Thiourea] the same measures were 4830 ± 410 and 6.33 (active).
With `O=C(O)[C@]1(O)C[C@@H](O)[C@@H](O)[C@H](O)C1` [Quinic acid], in test [1] (setting [5]), the “area under OmniLog respiration curve” value came to 4.72. The DuctApe activity index in test [2] (setting [5]) is 0 (inactive).
Take `N[C@@H](CS)C(=O)NCC(=O)O`: the “area under OmniLog respiration curve” value in test [1] (setting [3]) was 6960 ± 77. Besides, in test [2] (setting [3]), the DuctApe activity index was 7 (active).
As to `C[C@@H](O)[C@H](O)[C@H](O)[C@@H](O)C=O` [D-Fucose], the “area under OmniLog respiration curve” value in test [1] (setting [8]) turned out to be 21 ± 25. Moreover, the DuctApe activity index in test [2] (setting [8]) is 0 (inactive).
On the same counts, the results for `OC1OC[C@@H](O)[C@@H](O)[C@@H]1O` (stereo partly drawn) [D-Arabinose] are 2440 ± 230 and 4 (active).
Turning to `O=CC(=O)O` [Glyoxylic acid], the “area under OmniLog respiration curve” value in test [1] (setting [5]) amounted to 5490 ± 480. In test [2] (setting [5]), the DuctApe activity index was 7 (active).
Take `O=C(O)CCC(=O)O` [Succinic acid]: in test [1] (setting [5]), the “area under OmniLog respiration curve” value stood at 9020 ± 680. Also, in test [2] (setting [5]), the DuctApe activity index was 8.67 (active).
On to `C[C@H](N)C(=O)N[C@@H](CC(=O)O)C(=O)O`, for which, in test [1] (setting [4]), the “area under OmniLog respiration curve” value turned out to be 9150 ± 1000. Moreover, the DuctApe activity index in test [2] (setting [4]) is 8.67 (active).
`Nc1ncnc2c1ncn2[C@@H]1O[C@H](COP(=O)(O)O)[C@@H](O)[C@H]1O` [Adenosine 5`-Monophosphate]: the “area under OmniLog respiration curve” value in test [1] (setting [7]) came out at 9380 ± 770. In addition, in test [2] (setting [7]), the DuctApe activity index is 8.67 (active).
On to `O=C(O)[C@H](O)[C@@H](O)C(=O)O` [L-Tartaric acid], for which the “area under OmniLog respiration curve” value in test [1] (setting [5]) was found to be 34 ± 28. In test [2] (setting [5]), the DuctApe activity index was 0 (inactive).
`OC[C@H](O)C(O)[C@@H](O)CO` [L-Arabitol]: in test [1] (setting [8]), the “area under OmniLog respiration curve” value was 4.72. In test [2] (setting [8]), the DuctApe activity index was 0 (inactive).
